PubChem BioAssay (Tox21)
Where “and” joins values, the source holds several entries; their conditions need not be identical. Identical values can stand only once. The source holds several records for some structures; these can differ, active in one and inactive in another. Calls of active or inactive are those of the source. Unless noted, calls come from the whole dose curve; as a rule, active = well fitted curve in the direction sought with a large enough effect in the repeat runs; inconclusive = weak or mixed curves; inactive = no such curve, though single readings can be large; an effect the other way counts as inactive or inconclusive.

Experiments:
[1] = qHTS assay for small molecule agonists of the p53 signaling pathway (AID 651631; calls by dose curve; note: nearly all actives have a fitted effect of over 15% in size; note: potency is the fitted concentration of half-maximal effect)
Procedure, shortened: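 Quantitative high-throughput format: 4,000 p53RE-bla HCT-116 cells/well, 5 h pre-incubation, 16 h compound exposure at 37 °C, 2 h room-temperature substrate step, fluorescence intensity measured.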

[2] = qHTS assay for small molecules that induce genotoxicity in human embryonic kidney cells expressing luciferase-tagged ATAD5 (AID 651632); note: nearly all actives have a fitted effect of over 15% in size; note: potency is the fitted concentration of half-maximal effect
Procedure, shortened: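 Concentration-response screen for ATAD5 upregulation in HEK293T luciferase reporter cells; 16 hr treatment at 37C, then luminescence after 30 min with Amplite at room temperature.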

[3] = qHTS assay for small molecule agonists of the p53 signaling pathway - cell viability (AID 651633; calls by dose curve; note: nearly all actives have a fitted effect of over 30% in size; note: potency is the fitted concentration of half-maximal effect)
Procedure, shortened: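 p53RE-bla cells were treated with compound for 16 hours at 37 C. Cytotoxicity was then measured as CellTiter-Glo luminescence after 30 min at room temperature.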

[4] = qHTS assay for small molecules that induce genotoxicity in human embryonic kidney cells expressing luciferase-tagged ATAD5 - cell viability (AID 651634; calls by dose curve; note: nearly all actives have a fitted effect of over 25% in size; note: potency is the fitted concentration of half-maximal effect)
Procedure, shortened: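 15.5 hr compound or vehicle exposure of HEK293T cells expressing luciferase-tagged ATAD5 at 37C; live-cell protease activity is read by fluorescence after 30 min of CellTiter-Fluor.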

[5] = qHTS assay for small molecule disruptors of the mitochondrial membrane potential - cell viability (AID 720634; calls by dose curve; note: nearly all actives have a fitted effect of over 20% in size; note: potency is the fitted concentration of half-maximal effect)
Procedure, shortened: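 In this qHTS format, HepG2 cells plated overnight were pinned with compound, incubated 1 hr, and assayed for ATP luminescence with CellTiter-Glo after m-MPI dye addition.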

[6] = qHTS assay to test for compound auto fluorescence at 590 nm (red) in HepG2 cells (AID 720674)
Procedure, shortened: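 Fluorescence at 590 nm emission following 540 nm excitation was recorded from HepG2 wells one hour after compound transfer, with DMSO-only wells as vehicle and Rose Bengal sodium equivalency as the scale.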

[7] = qHTS assay to test for compound auto fluorescence at 460 nm (blue) in HEK293 cells (AID 720678); note: potency is the fitted concentration of half-maximal effect
Procedure, shortened: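 Triamterene serves as the blue fluorophore standard. Compound signal at 405/460 nm is read in HEK293 wells (2,000 cells, 10% dialyzed FBS) after overnight treatment at 37C.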

[8] = qHTS assay to test for compound auto fluorescence at 590 nm (red) in HEK293 cells (AID 720679)
Procedure, shortened: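 We plated HEK293 cells in 10% dialyzed FBS medium, let them adhere for 4-5 hr, then added 23 nL compound. Overnight at 37C and 5% CO2 preceded fluorescence measurement at 540/590nm.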

[9] = qHTS assay to test for compound auto fluorescence at 535 nm (green) in HEK293 cells (AID 720680)
[10] = qHTS assay to test for compound auto fluorescence at 460 nm (blue) in HEK293 cell free culture (AID 720681); note: potency is the fitted concentration of half-maximal effect
Procedure, shortened: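 Compounds were added to cell-free DMEM with 10% FBS and fluorescence read directly. The blue channel used 405 nm excitation and 460 nm emission, with triamterene as the reference fluorophore.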

[11] = qHTS assay to test for compound auto fluorescence at 535 nm (green) in HEK293 cell free culture (AID 720682)
Procedure, shortened: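 Measurement is a direct plate read of green fluorescence (485 nm in, 535 nm out) after compound addition to serum-supplemented DMEM lacking cells, with fluorescein used to express intensities.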

[12] = qHTS assay to test for compound auto fluorescence at 590 nm (red) in HEK293 cell free culture (AID 720683)
Procedure, shortened: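 Cell-free wells of DMEM with 10% FBS received compound, and intrinsic fluorescence was read at excitation/emission 540/590 nm. Values expressed as equivalence to Rose Bengal sodium.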

[13] = qHTS assay to test for compound auto fluorescence at 590 nm (red) in HepG2 cell free culture (AID 720684)
Procedure, shortened: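 Rose Bengal sodium served as the reference for red signal. Test compounds were dispensed into serum-containing MEM (10% FBS) without cells, and plates were read at 540/590 nm.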

[14] = qHTS assay to test for compound auto fluorescence at 535 nm (green) in HepG2 cell free culture (AID 720686); note: potency is the fitted concentration of half-maximal effect
[15] = qHTS assay to test for compound auto fluorescence at 460 nm (blue) in HepG2 cells (AID 720687); note: potency is the fitted concentration of half-maximal effect
Procedure, shortened: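 HepG2 cells in MEM with 10% FBS, attached overnight at 37 C, were exposed to compound or DMSO for 1 hr at 37 C, 5% CO2. Blue fluorescence was read at 405/460 nm, with triamterene as reference fluorophore.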

[16] = qHTS assay for small molecule disruptors of the mitochondrial membrane potential (AID 720635); note: potency is the fitted concentration of half-maximal effect
Procedure, shortened: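 HepG2 cells exposed to compound 1 hr at 37C, then Mito-MPS dye 30 min. Ratio read of aggregate (540/590 nm) versus monomer (490/535 nm) fluorescence.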

[17] = qHTS assay to test for compound auto fluorescence at 535 nm (green) in HepG2 cells (AID 720675); note: potency is the fitted concentration of half-maximal effect
[18] = qHTS assay to test for compound auto fluorescence at 460 nm (blue) in HepG2 cell free culture (AID 720685)
Procedure, shortened: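 Cell-free plates of MEM plus 10% FBS received 23 nL compound or DMSO vehicle; blue-channel (405/460 nm) intensity scored against triamterene as reference fluorophore.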

[19] = target: Glucocorticoid receptor (Homo sapiens) (UniProt P04150); assay: qHTS assay to identify small molecule antagonists of the glucocorticoid receptor (GR) signaling pathway (AID 720692; active = well fitted inhibition curve with a large enough effect in the signal ratio in the repeat runs, not every such curve was filed as active; inconclusive = weak or mixed curves, or effect the other way; inactive = no such curve, though single readings can be large or run the other way; the % refers to the signal ratio; note: potency is the fitted concentration of half-maximal effect)
Procedure, shortened: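 Tox21 10K library screened in concentration-response for blockade of dexamethasone (5 nM final)-induced GRE-bla reporter activity in HeLa cells; 18 h treatment, fluorescence read.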

[20] = target: Glucocorticoid receptor (Homo sapiens) (UniProt P04150); assay: qHTS assay to identify small molecule agonists of the glucocorticoid receptor (GR) signaling pathway (AID 720691; active = well fitted activation curve with a large enough effect in the signal ratio in the repeat runs, not every such curve was filed as active; inconclusive = weak or mixed curves, or effect the other way; inactive = no such curve, though single readings can be large or run the other way; the % refers to the signal ratio; note: potency is the fitted concentration of half-maximal effect); settings: GR-bla HeLa, beta-lactamase reporter ratio, 18 h
Procedure, shortened: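 Measures GR pathway activation through a GRE-beta-lactamase reporter stably integrated in HeLa cells, with 18 h compound treatment at 37 C and fluorescence detection using a FRET substrate.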

[21] = activation: at 62.4 µM (top of the series)
% is set by controls: 0 for no effect and ±100 for the full control effect; tags give direction and shape of the fitted curve or compound fluorescence and quenching.

Glucocorticoid receptor (Homo sapiens), sequence (P04150 whole entry, looked up): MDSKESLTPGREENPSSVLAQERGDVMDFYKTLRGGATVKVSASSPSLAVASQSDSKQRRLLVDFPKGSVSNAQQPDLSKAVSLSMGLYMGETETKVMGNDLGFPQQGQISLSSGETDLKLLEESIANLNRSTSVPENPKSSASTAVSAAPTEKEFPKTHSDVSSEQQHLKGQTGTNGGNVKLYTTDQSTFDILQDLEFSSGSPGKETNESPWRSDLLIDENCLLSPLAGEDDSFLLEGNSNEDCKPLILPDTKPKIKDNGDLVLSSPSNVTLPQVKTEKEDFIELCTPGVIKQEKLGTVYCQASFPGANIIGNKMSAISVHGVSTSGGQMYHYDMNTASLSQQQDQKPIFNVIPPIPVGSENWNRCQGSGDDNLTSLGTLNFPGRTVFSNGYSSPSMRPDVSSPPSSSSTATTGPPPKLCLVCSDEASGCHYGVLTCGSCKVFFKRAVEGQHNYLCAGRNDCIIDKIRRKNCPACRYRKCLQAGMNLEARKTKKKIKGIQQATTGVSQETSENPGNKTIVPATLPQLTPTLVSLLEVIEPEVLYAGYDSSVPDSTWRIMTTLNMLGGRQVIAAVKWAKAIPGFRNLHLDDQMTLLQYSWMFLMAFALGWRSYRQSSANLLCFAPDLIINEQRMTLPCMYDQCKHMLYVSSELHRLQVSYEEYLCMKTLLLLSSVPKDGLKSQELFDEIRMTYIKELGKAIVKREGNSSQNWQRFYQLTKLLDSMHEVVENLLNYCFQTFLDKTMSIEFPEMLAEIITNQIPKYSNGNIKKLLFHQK

CC(=O)OCC(C)OC(C)=O (stereo not given)
inactive: Potency [1] | Potency [2] | Potency [3] | Potency [4] | Potency [5] | Potency [6] | Potency [7] | Potency [8] | outcome [9] | Potency [10] | outcome [11] | Potency [12] | Potency [13] | Potency [14] | Potency [15]

O=C(OC[C@H]1O[C@@H](OC(=O)c2cc(O)c(O)c(OC(=O)c3cc(O)c(O)c(O)c3)c2)[C@H](OC(=O)c2cc(O)c(O)c(OC(=O)c3cc(O)c(O)c(O)c3)c2)[C@@H](OC(=O)c2cc(O)c(O)c(OC(=O)c3cc(O)c(O)c(O)c3)c2)[C@@H]1OC(=O)c1cc(O)c(O)c(OC(=O)c2cc(O)c(O)c(O)c2)c1)c1cc(O)c(O)c(OC(=O)c2cc(O)c(O)c(O)c2)c1
inactive: Potency [2] | Potency [6] | Potency [17] | Potency [7] | Potency [8] | outcome [9] | Potency [10] | outcome [11] | Potency [12] | Potency [13] | Potency [18] | Potency [14] | Potency [15] | Potency [19]
10.6 µM (active) and inactive: Potency [5]
active: Potency [1] 2.66 µM and 10.4 µM | Potency [16] 2.37 µM
5.96 µM (active) and inactive: Potency [3]

CC(C)(C)C(=O)OCOC(=O)[C@@H]1N2C(=O)[C@@H](NC(=O)[C@H](N)c3ccccc3)[C@H]2SC1(C)C
inactive: Potency [1] | Potency [3] | Potency [4] | Potency [5] | Potency [16] | fluorescence, relative to Rose Bengal [6] 0.612% [at 18.6 µM] | fluorescence, % of fluorescein control [17] -0.113% [at 18.6 µM] | fluorescence, % of triamterene [7] 0.0033% [at 18.6 µM] | fluorescence, % of fluorescent control [8] 0.201% [at 18.6 µM] | fluorescence, % of fluorescein [9] -0.024% [at 18.6 µM] | fluorescence, % of fluorescent control [10] 0.0397% [at 18.6 µM] | activity change [11] 0.023% [at 18.6 µM] | fluorescence, % of fluorescent control [12] 0.0827% [at 18.6 µM] | fluorescence, % of Rose Bengal [13] -0.0322% [at 18.6 µM] | fluorescence, % of fluorescent control [18] 0.014% [at 18.6 µM] | fluorescence, % of fluorescein control [14] -0.0041% [at 18.6 µM] | fluorescence, % of fluorescent control [15] 0.061% [at 18.6 µM]

CCN(CC)CCCC(C)Nc1c2ccc(Cl)cc2nc2ccc(OC)cc12 (stereo not given)
active: Potency [1] 5.96 µM | Potency [2] 29.8 µM | Potency [7] 11.2 µM [fluorescent] | Potency [10] 17.8 µM | Potency [15] 15.8 µM [fluorescent]
inactive: Potency [4] | Potency [6] | Potency [17] | Potency [8] | outcome [9] | Potency [12] | Potency [13] | Potency [14]

Clc1ccc2cc3ccccc3cc2c1
active: Potency [1] 54.4 µM
inactive: Potency [3] | Potency [4] | Potency [5] | Potency [6] | Potency [17] | Potency [7] | Potency [8] | outcome [9] | Potency [10] | outcome [11] | Potency [12] | Potency [13] | Potency [14] | Potency [15]

CCC(C)(C)C1CCCCC1OC(C)=O (stereo not given)
inactive: Potency [1] | Potency [2] | Potency [3] | Potency [4] | Potency [5] | Potency [6] | Potency [7] | Potency [8] | outcome [9] | Potency [10] | Potency [12] | Potency [13] | Potency [18] | Potency [14] | Potency [15]

O=C(Nc1cccc(C(F)(F)F)c1)c1cc(Br)cc(Br)c1O
active: Potency [1] 5.31 µM and 1.72 µM | Potency [3] 473 nM and 686 nM | Potency [4] 13.3 µM | Potency [16] 335 nM and 109 nM | activation [20, 21] 9.27% [inconclusive]
inactive: Potency [6] | Potency [17] | Potency [7] | Potency [8] | Potency [10] | outcome [11] | Potency [13] | Potency [18] | Potency [14] | Potency [15] | activation ([20]; at 62.4 µM (top of the series)) 10.1%

COc1cccc2c1C(=O)c1c(O)c3c(c(O)c1C2=O)C[C@@](O)(C(=O)CO)C[C@@H]3O[C@H]1C[C@H](N)[C@H](O[C@@H]2CCCCO2)[C@H](C)O1
inactive: Potency [5] | Potency [7] | outcome [9] | Potency [10] | outcome [11] | Potency [18] | Potency [14] | Potency [15]
active: Potency [1] 1.88 µM | Potency [2] 2.37 µM | Potency [3] 8.41 µM | Potency [16] 0.699 µM | Potency [20, 21] 3.01 µM

Cc1cc(C2CCCCC2)n(O)c(=O)c1
inactive: Potency [3] | Potency [4] | Potency [5] | fluorescence, relative to Rose Bengal [6] 0.33% [at 18.6 µM] | fluorescence, % of fluorescein control [17] -0.0302% [at 18.6 µM] | fluorescence, % of triamterene [7] -0.0951% [at 18.6 µM] | fluorescence, % of fluorescent control [8] -0.0357% [at 18.6 µM] | fluorescence, % of fluorescein [9] 0.0799% [at 18.6 µM] | fluorescence, % of fluorescent control [10] -0.0092% [at 18.6 µM] | activity change [11] 0.0414% [at 18.6 µM] | fluorescence, % of Rose Bengal [13] -0.0195% [at 18.6 µM] | fluorescence, % of fluorescent control [18] 0.0075% [at 18.6 µM] | fluorescence, % of fluorescent control [15] 0.0031% [at 18.6 µM]
active: Potency [1] 8.04 µM | Potency [16] 3.2 µM

O=C1C=CC(=O)N1c1ccc(Cc2ccc(N3C(=O)C=CC3=O)cc2)cc1
inactive: Potency [6] | Potency [17] | Potency [7] | Potency [8] | outcome [9] | Potency [10] | Potency [12] | Potency [13] | Potency [18] | Potency [14] | Potency [15]
active: Potency [1] 13.7 µM | Potency [3] 10.9 µM | Potency [4] 15.4 µM | Potency [5] 7.7 µM | Potency [16] 6.86 µM

CCCC(=O)OC[C@@H](OC(=O)CCC)[C@@H](OC(=O)CCC)[C@H](Cn1c2nc(=O)[nH]c(=O)c-2nc2cc(C)c(C)cc21)OC(=O)CCC
inactive: Potency [2] | Potency [3] | Potency [4] | Potency [5] | Potency [6] | Potency [7] | Potency [8] | Potency [10] | Potency [12] | Potency [13] | Potency [18] | Potency [15]
active: Potency [16] 6.99 µM | Potency [17] 8.91 µM | Potency [14] 8.91 µM [fluorescent]

Oc1cc2ccccc2c2ccccc12
inactive: Potency [2] | Potency [6] | Potency [17] | Potency [7] | Potency [8] | outcome [9] | Potency [10] | outcome [11] | Potency [12] | Potency [13] | Potency [18] | Potency [14] | Potency [15]
active: Potency [3] 6.11 µM | Potency [4] 17.2 µM | Potency [5] 19.3 µM | Potency [16] 0.969 µM | Potency [19] 19.5 µM

CN(C)[C@@H]1C(=O)C(C(N)=O)=C(O)[C@@]2(O)C(=O)C3=C(O)c4c(O)ccc(Cl)c4[C@@H](O)[C@H]3C[C@@H]12
inactive: Potency [2] | Potency [3] | Potency [4] | Potency [5] | Potency [16] | Potency [6] | Potency [17] | Potency [7] | Potency [8] | outcome [9] | Potency [10] | outcome [11] | Potency [12] | Potency [13] | Potency [18] | Potency [14] | Potency [15] | Potency [20, 21] | Potency [19]
